TGFb SMAD3 inh: blocks TGF-b signaling; HepG2 CAGA-GFP TGF-b/SMAD3 reporter, GFP fluorescence, 18 h; TGF-beta stimulated, 500 pg/mL final; Potency, µM (series often up to 46.1 µM), inactives show at the highest dose activity, negative = inhibition, hits mostly inhibitors; 410,000 compounds, 1.2% hits; AID 588855; also: potency is read from the fitted curve at half-maximal effect; % is scaled to controls: 0 for no effect and ±100 for the full control effect; nearly all actives have a fitted effect of over 65% in size
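Read-out: total well GFP (ex488/em500-530) summed from mean per-cell fluorescence. Cells: HEPG2 CAGA-GFP, 1% FBS DMEM, 18 h at 37 degrees C with 500 pg/mL final TGF-beta. Unstimulated wells served as the full-inhibition control; stimulated DMSO wells = 0%.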
DT40 TDP1 CPT: DT40-hTDP1 cell growth loss with CPT; chicken DT40 Tdp1-/-;hTDP1 cells + 20 nM CPT, ATP luminescence, 48 h; 420,000 compounds, 12% hits; AID 686979; Potency, µM (top dose mostly 46.2 µM), for the others: at the top dose activity change, negative = growth inhibition, actives largely listed as inhibitors; also: potency is read from the fitted curve at half-maximal effect; % is scaled to controls: 0 for no effect and ±100 for the full control effect; nearly all actives have a fitted effect of over 55% in size
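Chicken DT40 Tdp1-/- cells complemented with human TDP1, 400 cells/well, exposed to compounds plus 20 nM camptothecin for at least 48 h at 37 C; viability read as ATP content by CellTiter-Glo luminescence.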
DT40 TDP1 no CPT: qHTS for Inhibitors of human tyrosyl-DNA phosphodiesterase 1 (TDP1): qHTS in cells in absence of CPT; AID 686978, 2013; 420,000 compounds, 15% hits; Potency, µM (series often up to 46.2 µM), for inactives: top-dose activity change, negative = growth inhibition, usual class: inhibitors; DT40 Tdp1-/- hTDP1 cells, no CPT, ATP luminescence, 48 h; also: potency is read from the fitted curve at half-maximal effect; % is scaled to controls: 0 for no effect and ±100 for the full control effect; nearly all actives have a fitted effect of over 55% in size
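Growth kinetics read by CellTiter-Glo luminescence after ≥48 hr at 37 °C. Cells: DT40 Tdp1-/- stably carrying human TDP1, 400 per well, compound exposure in the absence of CPT (DMSO vehicle).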
IL1B secr inh: inflammasome signaling inhibition, IL-1 beta readout | THP-1 LPS/ATP IL-1B secretion, AlphaLISA, 16 h; hits give low values | activity change, % at 57.5 µM | 360,000 compounds, 4.7% hits | AID 743279; in the data active = activity change below about -50%; inconclusive = mostly about -30% to -49%; also: % is scaled to controls: 0 for no effect and ±100 for the full control effect
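THP-1 cells pretreated 1 hr with compounds (up to 57.5 uM final), then stimulated with LPS (250 ng/mL final) plus ATP (1.25 mM final); secreted IL-1B measured by AlphaLISA after 16 hr, decreased signal indicating inhibition.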
HepG2 tox: kills HepG2 cells in TGF-b inhibitor counter-screen. 410,000 compounds, 0.76% hits. HepG2 CAGA-GFP viability, ATP luminescence, 18 h. Potency, µM (series often up to 46.1 µM), for inactives: top-dose activity change, negative = cytotoxicity, actives largely listed as cytotoxic; also: potency is read from the fitted curve at half-maximal effect
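HepG2 CAGA-GFP cells (1000/well, DMEM with 1% FBS) received compound, then TGF-beta at 500 pg/mL final, and were incubated 18 hours at 37 degrees C. Viability was read by CellTiter-Glo luminescence. Media-only wells were set as complete cell-killing and DMSO as no toxicity.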
TDP1 inh: blocks human tyrosyl-DNA phosphodiesterase 1; Potency, µM (titrated, usually from 130 µM), for inactives: top-dose activity change, negative = inhibition, actives largely listed as inhibitors; 350,000 compounds, 0.28% hits; recombinant TDP1, AlphaScreen DNA substrate cleavage; Q9NUW8; AID 485290; also: potency is read from the fitted curve at half-maximal effect; % is scaled to controls: 0 for no effect and ±100 for the full control effect; nearly all actives have a fitted effect of over 40% in size
Target sequence (Q9NUW8 whole entry, looked up): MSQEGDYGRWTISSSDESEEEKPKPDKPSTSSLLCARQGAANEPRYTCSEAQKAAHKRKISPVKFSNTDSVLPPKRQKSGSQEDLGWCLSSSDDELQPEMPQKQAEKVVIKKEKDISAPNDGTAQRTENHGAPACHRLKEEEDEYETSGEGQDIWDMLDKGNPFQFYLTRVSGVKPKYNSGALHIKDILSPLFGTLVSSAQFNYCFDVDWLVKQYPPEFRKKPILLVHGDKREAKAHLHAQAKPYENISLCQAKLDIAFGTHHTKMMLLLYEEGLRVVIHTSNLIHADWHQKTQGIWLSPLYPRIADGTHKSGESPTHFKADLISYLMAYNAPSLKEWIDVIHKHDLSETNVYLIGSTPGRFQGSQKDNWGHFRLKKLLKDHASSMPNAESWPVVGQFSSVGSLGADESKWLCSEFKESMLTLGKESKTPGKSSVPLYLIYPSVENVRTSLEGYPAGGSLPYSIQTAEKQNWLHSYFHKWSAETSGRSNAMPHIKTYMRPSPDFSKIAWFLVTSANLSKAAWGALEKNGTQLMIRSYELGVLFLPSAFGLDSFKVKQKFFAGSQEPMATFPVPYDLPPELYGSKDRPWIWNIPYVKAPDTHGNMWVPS
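E. coli-derived human Tdp1, 1 nM final. Cpd preinc 15 min RT; substrate 15 nM final, 5 min RT; AS bead mix 10 ug/ml final, 10 min RT. Signal loss = tyrosine-FITC cleavage. No-enzyme wells = max signal.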
* marks the source's active call; other numbers are inactive results; i = inactive; u = inconclusive; x = no result shown; [ ] = remark or other dose. A selection: hits, their analogues and other compounds. The true share with any hit is near 19%. Unless noted, calls follow the shape of the dose curve; as a rule, active = well fitted curve in the direction sought with a large enough effect; inconclusive = small, poorly fitted or top-dose-only effect, or another doubt; inactive = no such curve, though single readings can be large; an effect the other way counts as inactive or inconclusive.

SMILES | TGFb SMAD3 inh | DT40 TDP1 CPT | DT40 TDP1 no CPT | IL1B secr inh | HepG2 tox | TDP1 inh
CCc1c(C)nc2ncnn2c1N1CCCC(C(=O)Nc2cc(F)ccc2C)C1 (centres undefined) | 9% | 16µM* | 21µM* | -5 | -1% | 6%
Cc1ccc(-n2c(SCC(=O)N3CCCCC3)nc(O)c(Cc3ccccc3)c2=O)cc1 | 4% | u | 12µM* | 12 | -10% | 6%
C#CCOc1ccc2ccccc2c1/C=C(/C#N)c1ccc(C(=O)O)cc1 | 2% | -2% | -13% | 17 | 11% | x
CCOC(=O)C1=C(COC(=O)/C=C/c2ccc(OCC)c(OC)c2)NC(=O)NC1C (centres undefined) | -16% | -5% | u | -8 | 2% | -1%
COc1ccc(/C=N\NC(=O)COc2ccccc2Cl)cc1Cn1nc(C)cc1C | u | u | 23µM* | -2 | -50% | 5%
COC(=O)c1ccccc1NC(=O)CC(=O)Nc1ccccc1C(=O)OC | -16% | -21% | u | 5 | -26% | x
CC(C)c1ccc(NC(=O)Nc2csc3c2CCCC3)cc1 | u | u | u | x | -24% | 0%
O=C(NCc1csc(-c2cccs2)n1)Nc1ccc(F)cc1F | u | u | 12µM* | -8 | -9% | 0%
COc1ccc(NC(=O)C(Cc2c[nH]c3ccccc23)NC(=O)OC(C)(C)C)cc1 (centres undefined) | -13% | u | -23% | x | -5% | x
Cc1[nH]c(-c2ccccn2)nc(=S)c1Cl | -19% | 10µM* | u | x | -124% | x
O=C(COC(=O)Cc1c[nH]c2ccccc12)Nc1ccccc1 | -9% | 2% | -23% | 18 | -3% | 5%
CCN(Cc1ccncc1)C(=O)c1cc(COc2ccc(C)c(C)c2)on1 | -13% | -27% | u | -53* | -18% | -1%
CCN(CC(=O)Nc1ccccc1-c1ccccc1)Cc1nc2ccccc2c(=O)[nH]1 | -27% | 5.8µM* | 4.6µM* | 46 | -18% | 5%
CCCCC(C)(O)C/C=C/[C@H]1[C@H](O)CC(=O)[C@@H]1CCCCCCC(=O)O (some centres undefined) | x | 7%[4.12 µM] | 12%[4.12 µM] | x | x | 5%
Cc1c(Cl)cccc1Nc1nc(NCCO)c2ccccc2n1 | 11µM* | u | u | -108* | -19% | 5%
CCOC(=O)C1(CCCc2ccccc2)CCN(C(=O)Cc2nonc2C)CC1 | 1% | u | u | u | -21% | 0%
Cc1c(C(=O)NCc2ccc(OC(C)C)cc2)sc2ncnc(N(C)C3CCCCC3)c12 | 11% | u | u | x | 9% | 0%
COc1ccc(N2CCN(CCCNC(=O)c3nnc(Cc4ccc(F)cc4)o3)CC2)cc1 | 7% | 16µM* | u | x | -22% | 1%
Cc1ccc(/C(N)=N/OC(=O)c2cc(-c3ccccc3)nc3ccccc23)cc1 | -2% | -28% | u | 5 | -3% | 4%
O=C1CC(c2cc(F)ccc2F)c2cc3c(cc2N1)CCC3 (centres undefined) | u | 2.6µM* | 3.7µM* | 57 | -24% | -3%
CCC(C(=O)NC1CCCCC1)N(Cc1cccs1)C(=O)c1snc(C(N)=O)c1N (centres undefined) | 23% | u | u | -10 | 9% | 1%
S=c1[nH]c(-c2ccccc2)cn1/N=C/c1ccncc1 | -14% | -1% | -22% | -9 | -17% | 11%
O=c1oc(-c2ccc(C(F)(F)F)cc2)nn1Cc1cc(Cl)ccc1O | x | x | x | x | x | 8%
O=C(CCc1nnc(Cc2c[nH]c3ccccc23)o1)NCC1CC12CCCCC2 (centres undefined) | -4% | u | 26µM* | -5 | -10% | 8%
O=C(Nc1ccccc1C(=O)Nc1ccccc1C(=O)NCc1ccco1)c1ccco1 | -15% | 16µM* | u | -2 | -20% | 5%
SMILES | TGFb SMAD3 inh | DT40 TDP1 CPT | DT40 TDP1 no CPT | IL1B secr inh | HepG2 tox | TDP1 inh
COc1cccc([C@@H]2Oc3ccc(Br)cc3C[C@H]2OC(=O)NS(=O)(=O)c2ccc(C)cc2)c1 | x | x | x | x | x | 6%
CCCOc1ccc(C(=O)N(Cc2cccs2)C2CCS(=O)(=O)C2)cc1 (centres undefined) | 0% | u | u | i | 0% | 4%
O=C(Nc1nnc(COc2ccc(Cl)cc2)s1)c1cccs1 | 5% | 15µM* | 12µM* | 1 | 21% | 6%
CC(=O)N1CCN(c2ccccc2NC(=O)c2ccc(-c3cccc([N+](=O)[O-])c3)o2)CC1 | -2% | 23µM* | 16µM* | -11 | -3% | 5%
CC(=O)N1CCc2cc(Br)cc(S(=O)(=O)CCC(=O)NCc3ccc(F)cc3)c21 | u | -6% | u | x | -15% | 3%
Cc1ccc(Cl)cc1Nc1nn2c(=O)c3ccc(C(=O)NC4CCC(C)CC4)cc3nc2s1 (centres undefined) | -8% | -27% | u | x | -14% | 3%
O=C(O)c1cc(N/N=C/c2c(O)ccc3ccccc23)ccc1Cl | 1% | -24% | 10% | 19 | -1% | x
CC(C)(C)C(=O)Nc1ccc(-c2nc3ccc(NC(=O)C(C)(C)C)cc3[nH]2)cc1 | -15% | 0.65µM* | 1.2µM* | x | -29% | 0%[12.3 µM]
CC1=C(C(=O)Nc2ccc(Cl)cc2)C(c2ccc(C(F)(F)F)cc2)n2nnnc2N1 (centres undefined) | u | x | x | x | -111% | 5%
C/C=C/c1ccc(OCC(=O)O)c(OC)c1 | -18% | -2% | -16% | 16 | 3% | 3%
CCCCC(CC)C(=O)Nc1cc(C(=O)NCCC)ccc1N1CCC2(CC1)CC(c1ccccc1)=NO2 (centres undefined) | 2% | 6.5µM* | u | -17 | 1% | x
c1ccc(-c2nn3c(-c4ccccc4)nnc3o2)cc1 | -34% | u | u | -51* | -57% | x
Cc1ccc(C)c(Cn2c(=O)c3c(nc4n3CCN4c3ccc(F)cc3)n(C)c2=O)c1 | -3% | -10% | -8% | x | -1% | 3%
CC(O)CCCCn1c(=O)c2c(ncn2C)n(C)c1=O (centres undefined) | x | 3% | -10% | x | x | 5%
CCn1cc(CNCc2cn[nH]c2-c2cc3ccccc3o2)cn1 | 2% | 18µM* | 23µM* | 8 | 4% | 5%
O=C(Nc1cc(Cl)cc(Cl)c1)c1cccc(OC(F)F)c1 | u | 18µM* | u | -95* | -49% | -5%
Cc1ccc(NCC(=O)Nc2ccc(F)c(Cl)c2)cc1S(=O)(=O)N1CCOCC1 | u | u | 21µM* | -17 | -13% | x
O=S(=O)(Nc1cccc2ncccc12)c1cccc(C(F)(F)F)c1 | u | u | 9.2µM* | 47 | -19% | 2%[56.1 µM]

From PubChem BioAssay
